About 79,000 compounds went through this panel and 15% of them were active in at least one assay; those are over-represented in the sample as a whole. Calls of active or inactive are those of the source. No stated cut-off is given here; in the data, active means growth inhibition above about 70%; inactive means the rest.
Experiments:
[1] = NCI Yeast Anticancer Drug Screen. Data for the mec2-1 strain (AID 157); details: S. cerevisiae mec2-1 strain, active compounds read high
In short: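 Growth inhibition is read against vehicle-treated controls after compound exposure of the mec2-1 yeast strain, which is defective in DNA damage repair or cell cycle control.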

[2] = NCI Yeast Anticancer Drug Screen. Data for the rad14 strain (AID 159);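 further: 0% = growth of vehicle-treated control cultures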; details: S. cerevisiae rad14 strain growth inhibition, active compounds read high
In short: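 Test compounds were applied to a repair-deficient yeast strain. Its growth was then compared with that of cultures given vehicle alone, and inhibition was expressed relative to those controls.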

[3] = NCI Yeast Anticancer Drug Screen. Data for the sgs1 mgt1 strain (AID 161);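 further: 0% = growth of cultures given vehicle only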; details: S. cerevisiae sgs1 mgt1 strain, active compounds read high
In short: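 This yeast growth screen uses a strain with defined DNA-repair lesions; compound-treated growth is compared with vehicle-treated growth.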

[4] = NCI Yeast Anticancer Drug Screen. Data for the CLN2oe strain (AID 163);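 further: 0% = growth of vehicle-only control cultures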; details: S. cerevisiae CLN2oe strain, active compounds read high
In short: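 Compound-treated yeast; growth vs vehicle ctrl = % inhibition. Genetically altered strain (cell-cycle control).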

[5] = NCI Yeast Anticancer Drug Screen. Data for the cln2 rad14 strain (AID 165);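 further: 0% = growth equal to vehicle treated cultures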; details: S. cerevisiae cln2 rad14 strain, active compounds read high
In short: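 Growth inhibition, relative to vehicle-treated controls, is the read-out. The test organism is a yeast strain with defined genetic alterations, cln2 rad14.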

[6] = NCI Yeast Anticancer Drug Screen. Data for the bub3 strain (AID 167); details: S. cerevisiae bub3 mutant strain, active compounds read high
In short: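 Yeast carrying a defined mutation is treated with each compound, and growth is compared with that of vehicle-exposed cells to give inhibition.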

[7] = NCI Yeast Anticancer Drug Screen. Data for the wt2 strain (AID 169);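 further: 0% = growth of vehicle-treated yeast cultures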; details: S. cerevisiae wt2 strain growth inhibition, active compounds read high
In short: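 Compound exposure of yeast; growth compared with vehicle controls; inhibition reported.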

[8] = NCI Yeast Anticancer Drug Screen. Data for the mlh1 strain (AID 171);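 further: 0% = growth of vehicle-treated control cultures of the same strain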; details: S. cerevisiae mlh1 strain growth inhibition, active compounds read high
In short: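 Compounds are applied to a genetically altered yeast strain, and its growth is compared with that of vehicle-treated cultures to give percent inhibition.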

[9] = NCI Yeast Anticancer Drug Screen. Data for the sgs1 strain (AID 173);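 further: 0% = growth of vehicle-only control cultures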; details: S. cerevisiae sgs1 mutant, active compounds read high
In short: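 Compounds applied to genetically altered yeast; growth compared with vehicle-treated cultures to give % inhibition.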

[10] = NCI Yeast Anticancer Drug Screen. Data for the mlh1 rad18 strain (AID 175); details: S. cerevisiae mlh1 rad18 strain growth inhibition, active compounds read high
In short: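 Cells of a genetically altered yeast strain, deficient in DNA damage repair, were treated with compound. Their growth was then compared with that of vehicle-treated cultures to give inhibition.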

[11] = NCI Yeast Anticancer Drug Screen. Data for the rad18 strain (AID 177); details: S. cerevisiae rad18 mutant growth inhibition, active compounds read high
In short: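 Compounds are applied to a repair-deficient yeast strain, and growth is compared with that of vehicle-treated cultures to give percent inhibition.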

[12] = NCI Yeast Anticancer Drug Screen. Data for the rad52 strain (AID 147);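 further: 0% = growth of vehicle-treated control cultures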; details: S. cerevisiae rad52 mutant growth inhibition, active compounds read high
In short: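 DNA repair-defective yeast; compound exposure; growth scored against vehicle controls.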

[13] = NCI Yeast Anticancer Drug Screen. Data for the wt1 strain (AID 149);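 further: 0% = growth of vehicle-treated wt1 cultures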; details: S. cerevisiae wt1 strain (SPY 50644) growth inhibition, active compounds read high
In short: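 wt1 yeast, compound-treated; % growth inhibition vs vehicle control.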

[14] = NCI Yeast Anticancer Drug Screen. Data for the rad50EPP+ strain (AID 151);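 further: 0% = growth of vehicle-treated control cultures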; details: S. cerevisiae rad50 mutant strain, active compounds read high
In short: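 rad50EPP+ yeast treated with test compounds. Readout: growth vs vehicle control.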

[15] = NCI Yeast Anticancer Drug Screen. Data for the mgt1 strain (AID 153); details: S. cerevisiae mgt1 mutant growth inhibition, active compounds read high
In short: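 Growth inhibition relative to vehicle controls was scored for the mgt1 yeast strain after compound exposure.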

[16] = NCI Yeast Anticancer Drug Screen. Data for the rad50 strain (AID 155);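 further: 0% = growth of vehicle-only cultures of the same strain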; details: S. cerevisiae rad50 strain growth inhibition, active compounds read high
In short: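 Genetically altered yeast (DNA repair pathway); compound treatment; growth inhibition vs vehicle ctrl.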

[17] = at 5.0 µM (retest, dose inferred, filed as 0.5)
[18] = at 50.0 µM (retest, dose inferred, filed as 5.0)

Measured: growth inhibition

CCOC(=N)c1ccc(O)c(OC)c1
active: [6]; [18] 83% | [6]; at 50.0 µM 86.6% | [6]; at 100.0 µM 79%
inactive: [1]; [17] -42% | [1]; at 11.0 µM 2% | [1]; at 33.0 µM 3% | [1]; [18] -3% | [1]; at 50.0 µM -9% | [1]; at 100.0 µM 2% | [2]; at 1.2 µM -2% | [2]; at 3.7 µM -6% | [2]; at 11.0 µM -19% | [2]; at 33.0 µM -4% | [2]; at 100.0 µM -1% | [3]; [17] 0% | [3]; [18] -4% | [3]; at 50.0 µM -2.6% | [4]; at 1.2 µM -2% | [4]; at 3.7 µM -5% | [4]; at 11.0 µM 1% | [4]; at 33.0 µM -3% | [4]; at 100.0 µM -1% | [5]; [17] 2% | [5]; [18] 0% | [5]; at 50.0 µM -39.2% | [6]; at 1.2 µM 7% | [6]; at 3.7 µM 17% | [6]; [17] 30% | [6]; at 11.0 µM 48% | [6]; at 33.0 µM 66% | [7]; at 1.2 µM -3% | [7]; at 3.7 µM 6% | [7]; at 11.0 µM -3% | [7]; at 33.0 µM -1% | [7]; at 100.0 µM -2% | [8]; at 1.2 µM -2% | [8]; at 3.7 µM -3% | [8]; at 11.0 µM -2% | [8]; at 33.0 µM 1% | [8]; at 100.0 µM 1% | [9]; at 1.2 µM -3% | [9]; at 3.7 µM -5% | [9]; at 11.0 µM -4% | [9]; at 33.0 µM -3% | [9]; at 100.0 µM 3% | [10]; [17] -1% | [10]; [18] -3% | [10]; at 50.0 µM 17.4% | [11]; at 1.2 µM -1% | [11]; at 3.7 µM -3% | [11]; at 11.0 µM -3% | [11]; at 33.0 µM 0% | [11]; at 100.0 µM 14%

CC1OC(O[C@H]2/C=C/C=C/C=C/C=C/C=C/C=C/C=C/[C@H](C)[C@@H](O)[C@@H](C)[C@H](C)OC(=O)C[C@H](O)C[C@H](O)CC[C@@H](O)[C@H](O)C[C@H](O)C[C@]3(O)C[C@H](O)[C@@H](C(=O)O)[C@H](C2)O3)C(O)C(N)C1O (some centres undefined)
active: [12]; at 11.0 µM 98% | [12]; at 33.0 µM 98% | [12]; at 100.0 µM 98% | [13]; at 11.0 µM 98% | [13]; at 33.0 µM 98% | [13]; at 100.0 µM 98% | [14]; at 3.7 µM 97% | [14]; at 11.0 µM 99% | [14]; at 33.0 µM 99% | [14]; at 100.0 µM 98% | [15]; at 11.0 µM 98% | [15]; at 33.0 µM 99% | [15]; at 100.0 µM 98% | [16]; at 11.0 µM 98% | [16]; at 33.0 µM 98% | [16]; [18] 99% | [16]; at 50.0 µM 99.1% | [16]; at 100.0 µM 97% | [1]; at 11.0 µM 98% | [1]; at 33.0 µM 98% | [1]; [18] 99% | [1]; at 50.0 µM 99.4% | [1]; at 100.0 µM 98% | [2]; at 11.0 µM 95% | [2]; at 33.0 µM 97% | [2]; at 100.0 µM 98% | [3]; [18] 99% | [3]; at 50.0 µM 99.2% | [4]; at 11.0 µM 98% | [4]; at 33.0 µM 98% | [4]; at 100.0 µM 98% | [5]; [18] 99% | [5]; at 50.0 µM 99.1% | [6]; at 11.0 µM 98% | [6]; at 33.0 µM 98% | [6]; [18] 99% | [6]; at 50.0 µM 98.8% | [6]; at 100.0 µM 98% | [7]; at 11.0 µM 96% | [7]; at 33.0 µM 98% | [7]; at 100.0 µM 98% | [8]; at 3.7 µM 78% | [8]; at 11.0 µM 98% | [8]; at 33.0 µM 98% | [8]; at 100.0 µM 98% | [9]; at 11.0 µM 99% | [9]; at 33.0 µM 99% | [9]; at 100.0 µM 99% | [10]; [18] 99% | [10]; at 50.0 µM 98.7%
inactive: [12]; at 1.2 µM 2% | [12]; at 3.7 µM 45% | [13]; at 1.2 µM 2% | [13]; at 3.7 µM 13% | [14]; at 1.2 µM 25% | [15]; at 1.2 µM 17% | [15]; at 3.7 µM 57% | [16]; at 1.2 µM 19% | [16]; at 3.7 µM 61% | [16]; [17] 18% | [1]; at 1.2 µM -2% | [1]; at 3.7 µM 28% | [1]; [17] 32% | [2]; at 1.2 µM 2% | [2]; at 3.7 µM 23% | [3]; [17] 25% | [4]; at 1.2 µM 2% | [4]; at 3.7 µM 23% | [5]; [17] 50% | [6]; at 1.2 µM -19% | [6]; at 3.7 µM 19% | [6]; [17] 14% | [7]; at 1.2 µM -65% | [7]; at 3.7 µM -3% | [8]; at 1.2 µM 7% | [9]; at 1.2 µM 10% | [9]; at 3.7 µM 50% | [10]; [17] 47%

CC(C)/C(Cl)=N\OC(=O)Nc1ccc(F)cc1F
inactive: [12]; at 1.2 µM 1% | [12]; at 3.7 µM 7% | [12]; at 11.0 µM 15% | [12]; at 33.0 µM 28% | [13]; at 1.2 µM 2% | [13]; at 3.7 µM 1% | [13]; at 11.0 µM -2% | [13]; at 33.0 µM -1% | [13]; at 100.0 µM 6% | [14]; at 1.2 µM 7% | [14]; at 3.7 µM 13% | [14]; at 11.0 µM 25% | [14]; at 33.0 µM 54% | [15]; at 1.2 µM 3% | [15]; at 3.7 µM 1% | [15]; at 11.0 µM 4% | [15]; at 33.0 µM 13% | [16]; at 1.2 µM 2% | [16]; at 3.7 µM 8% | [16]; [17] 2% | [16]; at 11.0 µM 15% | [16]; at 33.0 µM 32% | [16]; at 50.0 µM 6.55% | [1]; at 1.2 µM 5% | [1]; at 3.7 µM 9% | [1]; [17] 4% | [1]; at 11.0 µM 13% | [1]; at 33.0 µM 28% | [2]; at 1.2 µM 0% | [2]; at 3.7 µM 3% | [2]; at 11.0 µM 9% | [2]; at 33.0 µM 17% | [2]; at 100.0 µM 37% | [3]; [17] -12% | [3]; [18] 69% | [4]; at 1.2 µM 7% | [4]; at 3.7 µM 11% | [4]; at 11.0 µM 12% | [4]; at 33.0 µM 12% | [4]; at 100.0 µM 24% | [5]; [17] -1% | [5]; [18] 38% | [5]; at 50.0 µM 44.8% | [6]; at 1.2 µM 23% | [6]; at 3.7 µM 38% | [6]; [17] 27% | [7]; at 1.2 µM 0% | [7]; at 3.7 µM 0% | [7]; at 11.0 µM 2% | [7]; at 33.0 µM 12% | [7]; at 100.0 µM 63% | [8]; at 1.2 µM 0% | [8]; at 3.7 µM 6% | [8]; at 11.0 µM 9% | [8]; at 33.0 µM 16% | [8]; at 100.0 µM 53% | [9]; at 1.2 µM -1% | [9]; at 3.7 µM 0% | [9]; at 11.0 µM 4% | [9]; at 33.0 µM 27% | [10]; [17] -29% | [10]; [18] 69% | [10]; at 50.0 µM 58% | [11]; at 1.2 µM -3% | [11]; at 3.7 µM -1% | [11]; at 11.0 µM 4% | [11]; at 33.0 µM 17%
active: [12]; at 100.0 µM 75% | [14]; at 100.0 µM 85% | [15]; at 100.0 µM 96% | [16]; [18] 78% | [16]; at 100.0 µM 80% | [1]; [18] 83% | [1]; at 50.0 µM 72.4% | [1]; at 100.0 µM 95% | [3]; at 50.0 µM 70.8% | [6]; at 11.0 µM 70% | [6]; at 33.0 µM 90% | [6]; [18] 97% | [6]; at 50.0 µM 82.1% | [6]; at 100.0 µM 98% | [9]; at 100.0 µM 83% | [11]; at 100.0 µM 79%
